# From PubChem BioAssay (NCATS)
# Records with an inconclusive call do not appear. Unmarked numbers belong to inactive results. Calls come from the whole dose curve; as a rule, active = well fitted activation curve with a large enough effect; inconclusive = small, poorly fitted or top-dose-only effect; inactive = no such curve, though single readings can be large or run the other way.
# Assay: qHTS for Activators of Parkin Expression: LOPAC Validation Assay (FLuc Reporter) (AID 720573)
# Conditions: Cell line, PRKN promoter firefly luciferase reporter, vehicle wells = 0, positive control = 100%; series mostly up to 46.1 µM; activation: at the top concentration
# How it was run: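 Readout is FLuc luminescence from neuronal reporter cells (Parkin promoter, FLuc plus NLuc) after 24 h compound exposure in dose response. Values normalized to neutral DMSO and positive-control compounds.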
row,SMILES,activation [%]
1,c1ccc(C2CC2)c(OCC2=NCCN2)c1,-10
2,CCCN1CCC[C@@H]2Cc3nc(N)ncc3C[C@H]21,6.13
3,Cc1cc2c(C(C)C)c(O)c(O)c(C=O)c2c(O)c1-c1c(C)cc2c(C(C)C)c(O)c(O)c(C=O)c2c1O,-48.4
4,CNCC(O)c1ccc(O)cc1 (configuration not stated),-2.35
5,CC(O)(CS(=O)(=O)c1ccc(F)cc1)C(=O)Nc1ccc(C#N)c(C(F)(F)F)c1 (configuration not stated),-13.8
6,Cc1ccc(S(=O)(=O)N[C@@H](CCCCN)C(=O)CCl)cc1,-8.29
7,COC[C@H]1OC(=O)c2coc3c2[C@@]1(C)C1=C(C3=O)C2CCC(=O)[C@@]2(C)C[C@H]1OC(C)=O (some centres not stated),-17
8,C[C@]12CCC(=O)C(O)=C1CC[C@@H]1[C@@H]2CC[C@]2(C)C(=O)CC[C@@H]12,-5.9
9,CCC1(C2=NCCN2)Cc2ccccc2O1 (configuration not stated),-6.36
10,C[C@@H]1O[C@@H](O[C@H]2C[C@@H](O)[C@]3(CO)[C@H]4[C@H](O)C[C@]5(C)[C@@H](C6=CC(=O)OC6)CC[C@]5(O)[C@@H]4CC[C@]3(O)C2)[C@H](O)[C@H](O)[C@H]1O,-23.4
11,CC(CCc1ccccc1)NC(C)C(O)c1ccc(O)cc1 (configuration not stated),-13.3
12,CC(C)=CCOc1c2occc2cc2ccc(=O)oc12,-6.59
13,CCCC(C)(COC(N)=O)COC(=O)NC(C)C (configuration not stated),-0.641
14,C=C(C)[C@H]1Cc2c(ccc3c2O[C@@H]2COc4cc(OC)c(OC)cc4[C@@H]2C3=O)O1,-25
15,NCC(O)c1ccc(O)cc1 (configuration not stated),-7.56
16,Nc1ccncc1,-10.5
17,CC[C@@H](CO)NC(=O)[C@@H]1C=C2c3cccc4[nH]cc(c34)C[C@H]2N(C)C1,-6.09
